Values joined by “and” are separate entries in the source; they are usually repeats but may differ in a detail not shown here. Equal values may be shown once. About 83,000 compounds went through this panel and 20% of them were active in at least one assay; those are over-represented in the sample as a whole.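 Values shown are percent growth following 48 h exposure of cells in 96-well plates to a single concentration of compound; below 10 was considered active.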 Unmarked numbers belong to inactive results. Active and inactive are the calls of the source.
tested on: MDA-MB-468 breast; test: NCI-60 one-dose screen, 48 h (100 = growth as untreated, 0 = no growth, -100 = all killed); details: 10 µM unless noted

Compound | growth
Cn1c(-c2ccccc2)c(/C=C/C2=[N+](C)c3ccccc3C2(C)C)c2ccccc21 | -16.5% (active)
Nc1ccc(S(=O)(=O)O)c2ccc(N=Nc3ccc(N=Nc4ccc(S(=O)(=O)O)cc4)c4ccccc34)c(O)c12 | 96.6%
O=[N+]([O-])c1ccc(-c2nnc(SCc3ccc(O)c4ncccc34)n2-c2ccccc2)cc1 | 19.9%
CCOC(=O)c1c(C)cc(=O)oc1C | 105%
Cc1cc(C)c2c(N)c3cccc(C)c3nc2n1 | -54.4% (active)
Cc1ccc(N2C(=O)/C(=C/C=C/c3ccco3)SC2=S)cc1 | 50.7%
Clc1ccc(Nc2nccc(Nc3ccc4[nH]ncc4c3)n2)cc1 | 33.6%
COc1cc(/C=C\c2cc(/C=C\c3ccc(O)c(OC)c3)n(C(=O)COc3ccc(Cl)cc3Cl)n2)ccc1O | 12.5%
CC(C)CSc1oc(-c2ccccc2)nc1S(=O)(=O)c1ccccc1 | 89.4%
CCc1ccc(Nc2ncnc3c2cnn3-c2cccc(Br)c2)cc1 | 91%
Cc1ccnc(Nc2nc3ccccc3[nH]2)n1 | 119%
C=C(CNCCO)[C@@H]1CC[C@]2(CO)CC[C@]3(C)[C@H](CC[C@@H]4[C@@]5(C)CCC(NCCO)C(C)(C)[C@@H]5CC[C@]43C)[C@@H]12 (stereo not given in full) | 51%
COc1ccccc1-c1ccc2c(N)c(C(=O)c3ccc4c(c3)OCO4)sc2n1 | 55.1%
CCCCN1C=CCN(CCCC)C1 | -1.66% (active)
Cn1cc(-c2nnc(N)nc2-c2c[nH]c3ccc(Br)cc23)c2cc(Br)ccc21 | 105%
COc1cc(-c2cc(-c3cc(OC)c(OC)c(OC)c3)nc3nc(N)[nH]c(=O)c23)ccc1Oc1ccnc2cc(Cl)ccc12 | 15.9%
CN(C)C(=O)c1cc2cnc(Nc3ccc(-c4csc5c(=O)cc(N6CCOCC6)oc45)cc3)nc2n1C1CCCC1 | -5.41% (active)
C/C=C/C=C1\C[C@H]2CO[C@H](O2)C1=O | 103%
Cn1cc(-c2ccc3ncc(-c4ccc(CC(=O)Nc5cc(C(C)(C)C)nn5C)cc4)cc3c2)cn1 | -2.1% [30 µM] (active)
OCC(O)COc1ccc(Cl)cc1Cl (stereo not given) | 111%

Compound | growth
CC1=CSC2=NCCN12 | 118%
CCOC(=O)c1c(-c2ccc(Cl)cc2)c(C#N)c2c(C#N)c(N)nn2c1N | 33.6%
C[C@H](NC(=O)[C@@H](C)N)[C@H](Oc1ccc2c(cnn2-c2ccc(F)cc2)c1)c1ccc2c(c1)OCCO2 | 37.7%
CC(C)(C)OC(=O)N1C/C(=C\c2ccoc2)C(=O)/C(=C/c2ccoc2)C1 | 97.3%
c1ccc(-c2nn(-c3ccccc3)[n+](-c3ccccc3-c3ccccc3)n2)cc1 | -38.6% (active)
C=C1C(=O)C2CCC1C2 (stereo not given) | 110%
COc1ccc(-c2nc3ccc4[nH]ncc4c3c3c2CCCC3)cc1B(O)O | 31.5%
Cc1cc(-c2ccc(NS(=O)(=O)c3ccccc3)c(C)c2)ccc1NS(=O)(=O)c1ccccc1 | 80.4% and 101%
COc1cc(Cn2cc(F)c(=O)[nH]c2=O)cc(OC)c1 | 106% [50 µM]
COc1ccc(Oc2nc(Nc3ccc(N4CCOCC4)cc3)ncc2NC(=O)Nc2cc(OC)cc(OC)c2)cc1 | 25.3%
NCCn1cc(-c2nc(-c3c[nH]c4ncccc34)cs2)c2ccccc21 | 40.5%
COC(=O)c1c(-c2ccccc2)csc1NC(=O)c1c(-c2ccccc2)noc1C | 63.6%
C(=C\c1ccncc1)/c1ccncc1 | 92.6%
Cc1ccc(C2Oc3ccccc3C3CC(c4cccs4)=NN32)cc1 (stereo not given) | 109%
C=C1CC[C@@H]2[C@](C)(COC(C)=O)[C@H](OC(C)=O)CC[C@@]2(C)[C@@H]1CC(Nc1ccc(S(=O)(=O)NC(C)=O)cc1)C1=CCOC1=O (stereo not given in full) | -53.9% (active)
Clc1ccc(CSc2nnc(-c3ccc(Cl)cc3)n2-c2ccccc2)cc1 | 64.8%
COc1ccc2nc3cc(Cl)ccc3c(N3CCN(c4ccnc(N5CCN(C)CC5)n4)CC3)c2c1 | -51.9% (active)
Cc1cc2[nH]c(=O)c3c4ncccc4cn3c2cc1C | 23.2%
Nc1c(C(=O)Nc2cccc(Cl)c2)sc2ncc(Cl)cc12 | 95.3%
COc1ccc(/C=C(\C#N)C(=O)Nc2cccc(Nc3nc(SC)nc(-c4cccc([N+](=O)[O-])c4)c3C#N)c2)cc1OC | 106%

From PubChem BioAssay (NCI)
